Screens from PubChem.
MLLE-PAM2 inh: inhibitors of PABP1 MLLE–PAM2 peptide binding, primary screen, biochemical, fluorescence polarization, FITC-PAM2, GST-MLLE; inhibition, % at 20 µM; 0.36% of 360,000 active; Polyadenylate-binding protein 1 (Homo sapiens), P11940; in the data active = inhibition above about 35%, passing the limit was not always enough;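 also: plate controls were DMSO wells with GST-MLLE for no effect and wells lacking GST-MLLE protein for full effect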
eIF4H FP inh: human eIF4H binding inhibitors, primary screen, translation initiation inhibitor project, biochemical, uHTS, fluorescence polarization; 0.94% of 290,000 active; eIF4H fluorescence polarization binding assay; inhibition, % at 35 µM; AID 2012, 2009; Eukaryotic translation initiation factor 4H (Homo sapiens), Q15056;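 also: calls also rest on retests at 20 µM and on dose response follow-up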
PABP FP inh: PABP poly(A) RNA binding inhibitors, primary screen, biochemical, fluorescence polarization, uHTS; Polyadenylate-binding protein 1 (Homo sapiens), P11940; inhibition, % at 35 µM; 1% of 290,000 active;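 also: calls also rest on retests at 20 µM and on dose response follow-up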
GRK2 inh: compounds blocking aptamer binding on GRK2 – biochemical, human GRK2, bead flow cytometry, HTS, primary screen; Beta-adrenergic receptor kinase 1 (Homo sapiens), P25098; FAM-aptamer displacement from GRK2; inhibition of aptamer binding, % at 10 µM; 0.59% of 330,000 active;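 active = inhibition of aptamer binding above 40%, roughly 3 SD of noise, on plates passing a quality check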;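 also: median bead fluorescence of bound FAM aptamer so fluorescent compounds give negative values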
PERK inh: block of dimerizer-induced PERK translation repression, primary screen, PERK inhibitor project, CHO PERK-DD cells, SEAP luminescence, HTS. CHO PERK-DD fusion, SEAP luminescence translation reporter. inhibition, % at 5.6 µM. 0.17% of 220,000 active. AID 1416, 2008;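 active = inhibition above the mean inhibition of all tested compounds plus 3 SD, set separately per screening campaign, cut at about 2.9% in these data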;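 also: PERK kinase domain activated by AP20187 dimerizer at 100 nM; 0% = DMSO with dimerizer and 100% = rapamycin at 8.4 µM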
Target sequence (Q9NZJ5 whole entry, looked up, the tested form may be a part): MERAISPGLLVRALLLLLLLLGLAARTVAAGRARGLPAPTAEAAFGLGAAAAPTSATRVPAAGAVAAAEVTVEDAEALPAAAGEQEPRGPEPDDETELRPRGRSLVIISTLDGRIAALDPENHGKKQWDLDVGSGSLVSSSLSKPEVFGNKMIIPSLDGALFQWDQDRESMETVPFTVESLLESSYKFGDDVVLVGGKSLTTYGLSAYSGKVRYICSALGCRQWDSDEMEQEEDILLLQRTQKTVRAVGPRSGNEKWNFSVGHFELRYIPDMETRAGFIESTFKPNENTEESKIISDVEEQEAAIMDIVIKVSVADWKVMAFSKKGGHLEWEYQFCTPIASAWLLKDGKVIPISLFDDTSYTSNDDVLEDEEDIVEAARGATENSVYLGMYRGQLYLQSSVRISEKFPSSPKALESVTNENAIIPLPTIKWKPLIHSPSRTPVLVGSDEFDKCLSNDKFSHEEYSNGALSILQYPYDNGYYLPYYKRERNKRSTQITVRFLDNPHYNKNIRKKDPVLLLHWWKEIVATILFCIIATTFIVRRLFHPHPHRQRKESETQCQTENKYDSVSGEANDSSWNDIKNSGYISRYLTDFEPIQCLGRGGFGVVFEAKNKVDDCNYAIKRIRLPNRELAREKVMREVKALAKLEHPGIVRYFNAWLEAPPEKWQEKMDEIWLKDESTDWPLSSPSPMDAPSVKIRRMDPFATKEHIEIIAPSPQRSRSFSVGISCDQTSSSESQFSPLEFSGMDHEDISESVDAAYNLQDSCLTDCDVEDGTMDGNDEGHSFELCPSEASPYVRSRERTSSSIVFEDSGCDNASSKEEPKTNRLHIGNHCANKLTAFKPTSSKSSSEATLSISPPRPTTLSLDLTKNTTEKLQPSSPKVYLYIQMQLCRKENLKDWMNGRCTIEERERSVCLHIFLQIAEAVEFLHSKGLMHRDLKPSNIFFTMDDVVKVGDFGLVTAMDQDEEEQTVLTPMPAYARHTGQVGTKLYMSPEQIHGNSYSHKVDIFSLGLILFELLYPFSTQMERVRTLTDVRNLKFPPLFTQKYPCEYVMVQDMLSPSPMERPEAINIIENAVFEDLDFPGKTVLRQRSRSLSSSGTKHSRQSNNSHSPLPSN
Numbers without * were called inactive; ! = not confirmed by another sample. Shown are actives, neighbours in structure and some others; about 1.9% of the full set was active somewhere. Unless noted, no rule for the calls is given here.

Results for Cn1c(O)c(C(=O)c2ccccc2)c(=O)n(C)c1=O ?
MLLE-PAM2 inh: 7; eIF4H FP inh: 56*; PABP FP inh: 54*; GRK2 inh: 2; PERK inh: 1

Results for CCN(CC)c1ccc(N=Cc2c(O)n(Cc3ccco3)c(=O)[nH]c2=O)cc1 ?
MLLE-PAM2 inh: -51; eIF4H FP inh: inconclusive; PABP FP inh: inconclusive; GRK2 inh: 1; PERK inh: 0

What do the screens show for `Nc1c(C(=O)NCc2ccco2)c2nc3ccccc3nc2n1CCN1CCCCC1`?
MLLE-PAM2 inh: -48; eIF4H FP inh: 72*; PABP FP inh: 104*; GRK2 inh: 0; PERK inh: 0

How did CC12C=CC(=O)C=C1CCC1C2C(O)CC2(C)C1CCC2(C)O (centres undefined) do in these assays?
MLLE-PAM2 inh: 3

What do the screens show for `CNc1cc(Cl)c2nonc2c1[N+](=O)[O-]`?
MLLE-PAM2 inh: 40*; eIF4H FP inh: 23; PABP FP inh: -10; PERK inh: 0

Results for C=CCn1c(O)c(C(C)=NCCc2c[nH]c3ccccc23)c(=O)[nH]c1=O ?
MLLE-PAM2 inh: -12; eIF4H FP inh: 1; PABP FP inh: 7; PERK inh: -2

How did CCOC(=O)[C@]1(C#N)[C@@H]2C=CC(C(C)=O)=CN2[C@@H](C(N)=O)[C@@H]1c1ccsc1 do in these assays?
MLLE-PAM2 inh: 11; eIF4H FP inh: 57*; PABP FP inh: 66*; GRK2 inh: 0; PERK inh: 2

What do the screens show for `CCN(CC)c1ccc(N=Cc2c(O)n(-c3cc(OC)ccc3OC)c(=O)[nH]c2=O)cc1`?
MLLE-PAM2 inh: -96; eIF4H FP inh: 99*; PABP FP inh: 0.1*; GRK2 inh: 0; PERK inh: 1

What do the screens show for `CCC1CO/C(=C(\C(Cl)=C(Cl)Cl)[N+](=O)[O-])N1Cc1ccc(Cl)nc1` (centres undefined)?
MLLE-PAM2 inh: 4; eIF4H FP inh: -11; PABP FP inh: 3; GRK2 inh: 0

Results for COC(=O)C12CCc3c(ccc4cc(OC)ccc34)C1=CC(=O)C2 (centres undefined) ?
MLLE-PAM2 inh: 16

What do the screens show for `Cc1cc(C(=O)OCC(=O)Nc2ccc(F)cc2)c(C)n1C1CC1`?
MLLE-PAM2 inh: -10; GRK2 inh: 0

Results for C[N+]1(C)C2CC(OC(=O)[C@H](CO)c3ccccc3)CC1C1OC12 (some centres undefined) ?
MLLE-PAM2 inh: -3; GRK2 inh: 1

How did C=C(C)[C@@H]1[C@H]2OC(=O)[C@H]1[C@]1(O)C[C@H]3O[C@]34C(=O)O[C@H]2[C@]14C do in these assays?
MLLE-PAM2 inh: 5

How did COc1ccc(C2CC(c3c(O)n(CCc4ccccc4)c(=O)[nH]c3=O)=NN2)cc1OC (centres undefined) do in these assays?
MLLE-PAM2 inh: -9; eIF4H FP inh: 2; PABP FP inh: 3; GRK2 inh: 0; PERK inh: 0

What do the screens show for `Cn1c(O)c(C(=O)c2ccccc2F)c(=O)n(C)c1=O`?
MLLE-PAM2 inh: 13; eIF4H FP inh: 6; PABP FP inh: 8; GRK2 inh: 6; PERK inh: 2

What do the screens show for `NC(=O)c1cn(C2OC(CO)C(O)C2O)c2ncnc(N)c12` (centres undefined)?
MLLE-PAM2 inh: -6; eIF4H FP inh: 0; PABP FP inh: 0; PERK inh: 5.3*

What do the screens show for `CCCC[N+]12CCC(CC1)C(C(O)(c1ccccc1)c1ccccc1)C2` (centres undefined)?
MLLE-PAM2 inh: -107; eIF4H FP inh: active; PABP FP inh: 65; GRK2 inh: 1; PERK inh: 0

How did CCCCn1c(O)c(C(C)=NCCc2c[nH]c3ccccc23)c(=O)[nH]c1=O do in these assays?
MLLE-PAM2 inh: -1; eIF4H FP inh: 84*; PABP FP inh: 66*; GRK2 inh: 2; PERK inh: -1

Results for Cc1cc(N2CCCC2)ccc1C=C(C#N)C#N ?
MLLE-PAM2 inh: 57; eIF4H FP inh: inconclusive; PABP FP inh: -5; GRK2 inh: 0; PERK inh: 0

How did O=c1[nH]c(=S)n(C2CC2)c(O)c1C=Nc1ccc2c(c1)OCO2 do in these assays?
MLLE-PAM2 inh: 6; eIF4H FP inh: 68*; PABP FP inh: 42; GRK2 inh: 3; PERK inh: 0

What do the screens show for `CCCCCCCCc1ccc(O)cc1`?
MLLE-PAM2 inh: 7; GRK2 inh: 3

What do the screens show for `COc1cc2c(cc1OC)-c1c(OC)c(OC)cc3c1[C@H](C2)N(C)CC3`?
MLLE-PAM2 inh: 13; eIF4H FP inh: 21; PABP FP inh: -1; GRK2 inh: 2; PERK inh: -1

How did CN(C)CC(C(=O)Cc1ccccc1)c1ccccc1 (centres undefined) do in these assays?
MLLE-PAM2 inh: 10

What do the screens show for `C[C@]12CCC3C(CC[C@H]4C[C@@H](O)CC[C@]34C)C1CC[C@@H]2OC(=O)[C@H](N)CCCCN` (some centres undefined)?
MLLE-PAM2 inh: 12; GRK2 inh: 0

Results for COc1cc2c(cc1O)CC1c3c(cc(O)c(OC)c3-2)CCN1C (centres undefined) ?
MLLE-PAM2 inh: 7; eIF4H FP inh: 81*!; PABP FP inh: 20*!; GRK2 inh: 5; PERK inh: 0

Results for Nc1ccc2c(c1)oc1ccccc12 ?
MLLE-PAM2 inh: 7; eIF4H FP inh: -8; PABP FP inh: -14; GRK2 inh: 3; PERK inh: 3.6*

What do the screens show for `Cc1ccc2cc(C=C(C#N)C#N)c(Cl)nc2c1`?
MLLE-PAM2 inh: 53*; eIF4H FP inh: inconclusive; PABP FP inh: -1; GRK2 inh: 1; PERK inh: 0

Results for O=C1NC(=O)N(c2ccc3c(c2)OCO3)C(=O)/C1=C/c1cccs1 ?
MLLE-PAM2 inh: 19; eIF4H FP inh: 15; PABP FP inh: 2; GRK2 inh: 44*; PERK inh: 1

What do the screens show for `O=C(NCC1=C(c2cccc3ccccc23)C[C@@H]2CC[C@H]1N2Cc1ccco1)c1ccc([N+](=O)[O-])cc1`?
MLLE-PAM2 inh: 4

What do the screens show for `CCC(C)NC(=O)CN1C(=O)CN=C(c2ccccc2)c2ccccc21` (centres undefined)?
MLLE-PAM2 inh: 3; eIF4H FP inh: 16; PABP FP inh: -2; GRK2 inh: 0; PERK inh: 3.1*

How did CS(=O)(=O)c1ccc(C2=C(CNC(=O)c3nccs3)[C@H]3CC[C@@H](C2)N3Cc2ccccc2)cc1 do in these assays?
MLLE-PAM2 inh: -9

How did CSCCC(c1nnnn1Cc1ccccc1)N1CCC2(CC1)C(=O)NCN2c1ccccc1 (centres undefined) do in these assays?
MLLE-PAM2 inh: 0

Results for CC1Oc2cc3c(-c4c(O)cc(O)c5c(O)c6c(cc45)OC(C)C(C)C6=O)c(O)cc(O)c3c(O)c2C(=O)C1C (centres undefined) ?
MLLE-PAM2 inh: 16; eIF4H FP inh: 90*; PABP FP inh: 79*; GRK2 inh: 0; PERK inh: 0
